TWEAK Fn14 block = blocks TWEAK-Fn14 interaction in a reporter cell assay; AID 1159606; hit rate 2% among 360,000; inhibition, % at 10 µM; TWEAK-stimulated Fn14 reporter cells, luciferase luminescence, 8 h; in the data active = inhibition above about 50%
Peg3 promoter = reduces Peg3 promoter-driven luciferase expression in HeLa | HeLa PEG-Prom luciferase reporter, luminescence, overnight | inhibition, % at 20 µM | hit rate 1.7% among 360,000 | AID 588405;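 active = inhibition of at least 50% at 20 µM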
HIF-2a inh = inhibitors of HIF-2a; 786-0 RCC cells HIF-2a reporter, luciferase luminescence, overnight; inhibition, % at 18.8 µM; hit rate 0.72% among 360,000;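 active = inhibition of the luminescence signal of 40% or more relative to plate controls, in a single-dose primary screen at 18.75 µM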
CF NFkB block = blocks PAF-induced NF-kB reporter in cystic fibrosis cells; AID 588850; KKLEB NF-kB-GFP reporter, GFP fluorescence overnight; hit rate 0.86% among 360,000; inhibition, % at 5 µM;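 active = at least 50% inhibition at 5 µM, scaled per plate between neutral and stimulator controls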;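 also: PAF is a Pseudomonas aeruginosa culture filtrate used as stimulus; plate controls were PAF-stimulated DMSO wells for no effect and unstimulated DMSO wells for full effect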
TROY signal inh = inhibitors of TROY-dependent NF-kB signaling; hit rate 0.98% among 360,000; inhibition, % at 10 µM; Q293 LMP1-TROYcd NF-kB luciferase reporter, 4 h;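 active = compounds whose plate-normalised and pattern-corrected inhibition of the luciferase reporter signal at the single screening dose is 50% or more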
KKLEB tox = counter-screen for CF NF-kB inhibitors: cytotoxicity; KKLEB CF airway cells viability, ATPlite luminescence, overnight; stronger effect = lower value; cells stimulated with P. aeruginosa culture filtrate; activity change (cytotoxicity), % at 5 µM; hit rate 0.36% among 360,000; AID 602141;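 active = corrected activity change at or below -50% at 5 µM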
Mdm2 MdmX conf = confirmation of inhibitors of human Mdm2/MdmX interaction, set 2; shares compounds with HIF-2a inh; SaOS-2 split-luciferase Mdm2/MdmX complementation, luminescence; inhibition, % at 8 µM; hit rate 99% among 740;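 active = mean inhibition of the luminescence signal across two replicates at or above 26 percent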
HIF-2a inh conf = HIF-2a inhibition, single concentration confirmation | shares compounds with HIF-2a inh | 786-0 RCC cells, HIF-2a luciferase reporter luminescence, overnight | inhibition, % at 18.8 µM | hit rate 56% among 1,800 | AID 651580;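 active = mean inhibition across four replicates of at least 40 percent at the single tested concentration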
HIF-1a cs = counter-screen for HIF-2a inhibitors: HIF-1a inhibition in MiaPaCa-2 cells; shares compounds with HIF-2a inh; MiaPaCa-2 HIF-1a luciferase reporter, desferoxamine, overnight; inhibition, % at 18.8 µM; hit rate 72% among 1,800; AID 651589;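 active = mean inhibition of the reporter signal across four replicates at the single tested dose of 50% or more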
Numbers without * were called inactive; nt = not tested or not shown. The list is not random: actives were taken first. Their share in the collection is about 4%.

SMILES	TWEAK Fn14 block	Peg3 promoter	HIF-2a inh	CF NFkB block	TROY signal inh	KKLEB tox	HIF-2a inh conf	HIF-1a cs	others
COc1ccc(C)cc1NC(=O)COC(=O)Cc1c[nH]c2ccccc12	16	4	19	-1	8	1	nt	nt
O=C1C(=C(c2ccccc2)N2CCOCC2)Cc2ccccc21	97*	108*	91*	91*	34	-7	98*	105*
O=CN(Cc1nc2ccccc2[nH]1)c1ccc(C(=O)O)cc1	10	6	3	15	18	-11	nt	nt
Cc1cc(C(=O)COc2cccc([N+](=O)[O-])c2)c(C)n1C1CC1	-11	-285	-292	12	-33	3	nt	nt
O=[N+]([O-])c1cc(Cc2ccccc2)cc(C=Nc2ccc(N3CCOCC3)cc2)c1O	8	5	32	40	29	32	nt	nt
Cc1cc2oc(=O)cc(Cn3ncc(Cl)c(Cl)c3=O)c2cc1Cl	80*	106*	-38	88*	83*	-69*	nt	nt	Mdm2 MdmX conf=103*
O=C(Nc1cccc(Cl)c1)Nc1cccc(Cl)c1	-8	-49	-128	20	-19	-14	nt	nt
COc1ccc2sc(-c3ccccc3OC)c(-c3ccc(OC)nc3)c2c1	-6	-67	-128	-18	-27	14	nt	nt
Cn1c(CCN2CCN(c3ccccn3)CC2)nc2cc(NS(=O)(=O)c3ccc(Cl)cc3)ccc21	26	25	19	2	17	8	nt	nt
COc1cccc(-n2c(SCC(=O)Nc3cc(C)on3)nc3c([nH]c4ccccc43)c2=O)c1	-11	28	39*	8	7	-11	1	22
CSCCC(C(=O)Nc1c(C)cccc1C)n1c(COc2ccc(C)cc2)nc2ccccc21 (stereo not given)	nt	nt	3	nt	nt	nt	nt	nt
CCS(=O)(=O)c1ncc(Cl)c(C(=O)Nc2ccc(S(=O)(=O)N(C)c3ccccc3)cc2)n1	100*	102*	95*	82*	88*	-97*	99*	99*	Mdm2 MdmX conf=103*
NS(=O)(=O)c1cccc(NC(=O)COC(=O)Cc2n[nH]c(=O)c3ccccc23)c1	1	7	12	25	3	-26	nt	nt
O=[N+]([O-])c1cnc(Sc2ccncn2)s1	-25	110*	95*	75*	-20	-14	nt	nt	Mdm2 MdmX conf=102*
O=C(Nc1ccc(N2CCN(Cc3ccccc3F)CC2)cc1)c1ccc([N+](=O)[O-])o1	27	100*	93*	81*	15	-77*	31	105*
C=CCn1c(Sc2ncc([N+](=O)[O-])s2)n[nH]c1=O	0	102*	93*	14	1	17	nt	nt	Mdm2 MdmX conf=103*
O=C1c2ccccc2C(=O)c2c(O)c(O)cc(O)c21	-3	-2	5	-6	1	11	nt	nt
CC(=O)Nc1sc2c(c1-c1nc3ccccc3s1)CCN(C(C)C)C2	-57	99*	40*	-1	-1	-31	nt	nt	Mdm2 MdmX conf=101*
CCCCc1nnc(NC(=O)c2ccccc2OCc2c(C)noc2C)s1	-9	-26	-34	24	-14	-9	nt	nt
CC1(C(=O)NS(=O)(=O)c2ccccc2)CCN1C(=O)CCc1ccc(Cl)cc1Cl (stereo not given)	12	-4	6	-7	-6	0	nt	nt
COc1ccccc1C(=O)Nc1cccc2cccnc12	-19	-134	-241	-50	-20	11	nt	nt
N#Cc1ccc(NN=Nc2ccccc2C#N)cc1	-3	-52	-68	-45	-14	18	nt	nt
CC(C)(C)NC(=O)CON=C1c2ccccc2-c2ccccc21	32	11	-21	10	-1	-17	nt	nt
CC(C)(C)C(=O)N1CCN(c2ccc(NC(=O)c3ccc([N+](=O)[O-])o3)cc2)CC1	-9	97*	88*	56*	-15	-4	10	81*
O=[N+]([O-])c1ccc(N=Nc2ncc[nH]2)cc1	85*	107*	-23	75*	11	-7	nt	nt	Mdm2 MdmX conf=103*
SMILES	TWEAK Fn14 block	Peg3 promoter	HIF-2a inh	CF NFkB block	TROY signal inh	KKLEB tox	HIF-2a inh conf	HIF-1a cs	others
NCCN1C(=O)S/C(=C\c2ccc3c(c2)OCO3)C1=O	66*	-8	86*	-14	57*	11	95*	67*
N#CC1=C(c2ccccc2)/C(=C/c2ccccc2)OC1=O	83*	104*	89*	42	-6	-7	4	106*
N#CCC(=O)N/N=C\c1cccc(OC/C=C/c2ccccc2)c1	6	52*	64*	-5	-59	9	71*	11
CCCCn1c(=N)n(CC(=O)c2ccc(Br)s2)c2ccccc21	-10	95*	50*	-35	14	-27	23	98*	Mdm2 MdmX conf=103*
Cc1oc(-c2cccc(Cl)c2)nc1CN1CCC(C(=O)NCCCN2CC(C)CC(C)C2)CC1 (stereo not given)	-51	92*	1	-6	-20	-3	nt	nt	Mdm2 MdmX conf=103*
Cc1nn(C)c(C)c1CN(C)C(=O)c1cnn2c1NC(c1ccccc1)CC2C(F)(F)F (stereo not given)	9	35	43*	13	0	-4	28	9
Cc1ccc(/C=C/C(O)=C2/C(=O)N(C)C3(C)CC2c2ccccc2O3)cc1 (stereo not given)	51*	39	83*	15	2	-3	37	97*
CC(C)(C)C(=O)NCc1ccc(C(=O)CSc2nnc(-c3ccncc3)n2C2CC2)s1	-20	5	7	-4	-7	-10	nt	nt
Cc1ccc(S(=O)(=O)N2CCCCC2)cc1NC(=O)Cn1ncc(Cl)c(Cl)c1=O	100*	109*	94*	104*	80*	-89*	99*	104*	Mdm2 MdmX conf=103*
O=C(Nc1ccccc1C(=O)NCc1ccco1)Nc1cccc2ccccc12	33	-2	54*	5	9	2	6	33

Screening data deposited in PubChem BioAssay by Sanford-Burnham Center for Chemical Genomics.
